High-throughput results deposited in PubChem by Sanford-Burnham Center for Chemical Genomics.
CYP2C9 act: CYP2C9 (human) activation. recombinant CYP2C9, luciferin-H conversion, luminescence; hits give high values; factor 1 = untreated enzyme, 0 = blocked. activation factor at 5 µM. 96,000 compounds, 1.4% hits;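 active = activation factor of 2 or more for CYP2C9 at a 5 µM dose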
CYP2C19 activ: increases human CYP2C19 enzyme activity; recombinant CYP2C19, luciferin-H EGE luminescence; hits give high values; 0 = fully inhibited enzyme, 1 = untreated enzyme; activation factor at 5 µM; 96,000 tested, under 10 active;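 active = activation factor of at least 2 at 5 µM in the primary screen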
Target sequence (P33261 whole entry, looked up): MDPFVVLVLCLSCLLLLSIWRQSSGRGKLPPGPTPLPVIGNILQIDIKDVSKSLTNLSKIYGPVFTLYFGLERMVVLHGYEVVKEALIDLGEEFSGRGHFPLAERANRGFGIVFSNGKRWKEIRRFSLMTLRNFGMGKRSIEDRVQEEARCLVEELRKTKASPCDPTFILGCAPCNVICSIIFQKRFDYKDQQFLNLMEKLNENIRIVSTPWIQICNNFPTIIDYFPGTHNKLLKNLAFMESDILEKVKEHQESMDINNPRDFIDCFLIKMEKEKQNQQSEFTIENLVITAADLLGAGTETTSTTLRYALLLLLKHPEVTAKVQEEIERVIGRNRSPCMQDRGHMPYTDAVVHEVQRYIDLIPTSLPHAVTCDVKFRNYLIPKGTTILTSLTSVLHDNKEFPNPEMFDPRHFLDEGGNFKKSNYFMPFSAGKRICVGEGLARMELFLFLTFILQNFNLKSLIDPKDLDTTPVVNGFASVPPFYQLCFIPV
CYP2C9 inhib: inhibitors of human CYP2C9; CYP2C9 Supersomes, luciferin-H conversion, luminescence; inhibition, % at 5 µM; 96,000 compounds, 20% hits; AID 777;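 active = blocking of liver enzyme CYP2C9 beyond about 50% at 5 µM, limit read from the data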
PLAP activator: human PLAP activation; P05187; purified PLAP enzyme, luminescent substrate read-out; hits give high values; activation fold at 20 µM; 96,000 compounds, 1.2% hits; AID 696; in the data active = activation fold above about 2
CYP2C19 inh: blocks human cytochrome P450 2C19. CYP2C19 Supersomes, luciferin-H EGE luminescence, 30 min. inhibition, % at 5 µM. 96,000 compounds, 21% hits. P33261;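 active = CYP2C19 inhibition above a set limit at 5 µM in the primary screen, cut at about 50% in these data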
Hits are given with their value; . = inactive. In the library only some 31% were active in any assay of this set; here they are far more common.

SMILES	CYP2C9 act	CYP2C19 activ	CYP2C9 inhib	PLAP activator	CYP2C19 inh
CC(=O)OC(C(=O)NC1CCCCC1)c1ccc(Cl)cc1 (stereo not given)	.	.	.	.	.
O=C(NCCN1CCN(c2ccccc2F)CC1)C1c2ccccc2C(=O)N2CCc3ccccc3C12 (stereo not given)	.	.	.	.	.
COC(=O)c1ccc(OCCn2cnc3ccccc3c2=O)cc1	.	.	.	.	.
CN1CCN(c2ccc(C(=O)c3ccc(F)cc3)cc2)CC1	.	.	.	.	51.6
CC1CCN(S(=O)(=O)c2cc(Cl)ccc2Br)CC1	3.1	.	.	.	98
NC(=O)c1ccsc1NC(=O)CSc1ccccc1F	.	.	.	.	.
COc1cc(NS(=O)(=O)c2cccc3nsnc23)cc(OC)c1	.	.	.	.	93
COc1ccc(N2CCCn3c2nc2c3c(=O)n(Cc3ccccc3F)c(=O)n2C)c(OC)c1	.	.	.	.	.
CCCn1c(=O)c(Cc2ccccc2)c(O)c2ccccc21	.	.	.	.	.
COc1ccccc1N1CCN(C(=O)c2ccc(S(=O)(=O)N3CCCC3)cc2)CC1	.	.	.	.	.
CC(C)C1N(C(=O)CN2CCCC2)CCN1S(=O)(=O)c1ccccc1 (stereo not given)	.	.	.	.	.
COc1ccc(NC(=O)CCCn2c(=O)[nH]c3ccccc3c2=O)cc1	.	.	88.7	.	52.7
C/C(=N\O)C(=O)NCc1ccncc1	.	.	.	.	.
COc1ccc(C(CNC(=O)CN2C(=O)NC3(CC(C)CC(C)(C)C3)C2=O)N2CCOCC2)cc1 (stereo not given)	.	.	.	.	.
COc1cc(NC(=O)C2CCCCC2)c(OC)cc1NC(=O)c1ccco1	.	.	.	.	62
Cc1cccc(NC(=O)c2ccc(N(C)C3CCCCC3)c([N+](=O)[O-])c2)n1	.	.	.	.	.
Clc1ccc(OCc2nc(-c3ccccn3)n[nH]2)cc1	.	.	50.7	2.3	65.1
CCn1c(CCC(=O)Nc2nc3c(s2)CCCC3)nc2cc(S(=O)(=O)N(C)C)ccc21	.	.	91	.	75
CC(C)(C)C1CCC(=O)C(C2(O)C(=O)Nc3ccccc32)C1 (stereo not given)	.	.	.	.	.
COc1cc2c(cc1NC(=O)CN1CCN(S(=O)(=O)c3ccc(C)cc3)CC1)oc1ccccc12	.	.	.	.	.
COc1ccc(C(=O)NC(=S)NCc2ccccc2)cc1	.	.	.	.	.
CC(C)(C)C(=O)Oc1cc(N)n(S(=O)(=O)c2ccc(F)cc2)n1	.	.	75	.	59
Cc1cc(C)n(-c2nnc3n2N=C(c2c[nH]c4ccccc24)CS3)n1	.	.	.	.	.
Cc1onc(-c2ccccc2Cl)c1C(=O)Nc1nnc(-c2cccc([N+](=O)[O-])c2)s1	.	.	.	.	.
CCn1nccc1C(=O)Nc1ccc(Cl)cc1Cl	.	.	.	.	63
SMILES	CYP2C9 act	CYP2C19 activ	CYP2C9 inhib	PLAP activator	CYP2C19 inh
Cc1onc(-c2ccccc2Cl)c1C(=O)OCN1C(=O)c2ccccc2C1=O	.	.	.	.	56
CCCC(=O)NNC(=O)Nc1ccccc1	.	.	.	.	.
O=S(=O)(NCc1csc(-c2cccnc2)n1)c1cccs1	.	.	.	.	.
COC(=O)Cc1csc(N)n1	.	.	.	.	.
CCC(C(=O)NC(C)(C)C)N(C(=O)Cn1nnc(-c2cccs2)n1)c1cnc2ccccc2c1 (stereo not given)	.	.	65	.	.
O=C(CN1CCOCC1)Nc1ccc(S(=O)(=O)N2CCCCCC2)cc1	.	.	.	.	.
CCOc1ccc(C2CC(c3ccccc3C)n3nc(N)nc3N2)cc1 (stereo not given)	.	.	.	.	.
COc1ccc(NC(=O)CCNC(=O)Cn2cnc3ccccc3c2=O)c(OC)c1	.	.	.	.	.
CCn1c(C(Cc2ccccc2)NC(=O)COC)nc2ccccc21 (stereo not given)	.	.	.	.	81
O=C(NCC1CCCO1)C1CCC(CNS(=O)(=O)c2ccccc2)CC1 (stereo not given)	.	.	.	.	.
COc1ccccc1-c1nnc(NC(=O)OCC(C)C)s1	2.4	.	.	.	.
CN(C)Cc1c(O)ccc2occ(C(=O)c3ccccc3)c12	.	.	.	.	.
Cc1c2cccn2cc[n+]1C	.	.	.	.	.
COc1cc(/C=N/NC(=O)CCc2c(C)n[nH]c2C)cc(OC)c1OC	.	.	.	.	55.3
CCCn1c(CCC(=O)Nc2ccccc2Cc2ccccc2)nc2cc(S(=O)(=O)N3CCOCC3)ccc21	.	.	75	.	.
COc1cc(OC)cc(C(=O)N[C@H](C(=O)OCC(=O)c2ccc3c(c2)NC(=O)CO3)C(C)C)c1	.	.	.	.	.
Cc1cccc(C(=O)NC(=S)Nc2ccc(Cc3ccncc3)cc2)c1	.	.	92	.	89
CCNc1nc(NC(C)C)nc(Oc2ccc(/C=N/O)cc2)n1	.	.	68.7	.	.
O=C(c1cc2c(s1)-c1ccccc1OC2)N1CCN(c2ccccc2)CC1	.	.	71	.	72
CCOc1ccccc1NC(=O)CSc1nnc(CNC(=O)COc2ccc(Cl)cc2)o1	2	.	.	.	.
CCOC(=O)N1CCN(c2cc(C)c(C(C)=O)cc2F)CC1	.	.	.	.	.
Cc1ccccc1NC(=O)C(NS(=O)(=O)c1ccc2c(c1)c(=O)n(C)c(=O)n2C)c1ccccc1 (stereo not given)	.	.	.	.	.
CC(=O)Nc1ccc(C(=O)CSc2nnnn2C(C)C)cc1	.	.	.	.	.
CCN1CCCC1CNC(=O)Cn1cccc1C(=O)c1ccccc1 (stereo not given)	.	.	.	.	.
O=C(CN(c1ccccc1)S(=O)(=O)c1ccccc1)N1CCN(Cc2ccc3c(c2)OCO3)CC1	.	.	89	.	69
SMILES	CYP2C9 act	CYP2C19 activ	CYP2C9 inhib	PLAP activator	CYP2C19 inh
O=C(Cn1c(C(F)(F)F)nc2ccccc21)c1ccc(F)cc1	.	.	.	.	.
CCn1c2ccccc2c2cc(N=C3SC(CC(=O)Nc4ccccc4OC)C(=O)N3C)ccc21 (stereo not given)	.	.	87.1	.	.
Cc1ccc(NC(=O)c2ccccc2Cl)c(Cl)c1	2.2	.	.	.	.
CN(CC(=O)NCc1cccc(F)c1)C(=O)c1ccco1	.	.	.	.	.
Cc1ccn2c(NCc3ccc4c(c3)OCO4)c(-c3ccc(O)cc3)nc2c1	.	.	.	.	.
COc1cc(N/C=C(\C(C)=O)c2ccccc2)cc(OC)c1	.	.	85.5	.	72.5
Cc1ccc(C)c(N2CCN(C(=O)CCS(=O)(=O)c3cccc4nonc34)CC2)c1	.	.	73.4	.	61.8
CC1=C(C(=O)Nc2ccccc2)C(c2ccc(C)o2)n2c(s/c(=C\c3ccco3)c2=O)=N1 (stereo not given)	.	.	85.3	.	69.1
CC(=O)Nc1ccc(S(=O)(=O)N2CCN(c3ccccn3)CC2)cc1	.	.	.	.	.
CN(Cc1ccccc1)C(=O)CSc1nc2ccccc2c(=O)n1Cc1ccco1	.	.	100.0	.	97.4
